Results on 40 compounds are retold here after PubChem BioAssay (Tox21).

Molecules are shown by their SMILES. Where “and” joins values, the source holds several entries; their conditions need not be identical. Identical values can stand only once. Inconclusive results are not listed. A call without a number means that no potency is given here. A structure can be active in one record and inactive in another. Calls of active or inactive are those of the source. Calls follow the shape of the full dose curve.
Potency is read from the fitted curve at half-maximal effect.

The test is described as follows: qHTS assay to identify small molecule agonists of the endoplasmic reticulum stress response signaling pathway - cell viability counter screen (AID 1159517). Also: nearly all actives have a fitted effect of over 50% in size. The note with it: ESRE-bla HeLa viability, CellTiter-Glo luminescence, 5 h; series mostly up to 61 µM. From the text:
U.S. Tox21 Program National Center for Advancing Translational Sciences [NCATS] NIH Chemical Genomics Center [NCGC] U.S. Environmental Protection Agency [EPA] National Institutes of Environmental Health Sciences [NIEHS] National Toxicology Program [NTP] U.S. Food and Drug Administration [FDA] Tox21 Assay Overview: Endoplasmic Reticulum (ER) plays an important role in cellular signaling, protein folding/maturation, stress response, lipid biosynthesis, calcium storage and release etc. Under stress conditions, proteins in ER misfold or unfold, and leading to the expression of ER stress responsive genes. ER stress has been associated with a variety of pathophysiological conditions such as cancer, inflammation, neurodegenerative diseases, diabetes, ischemic heart disease etc. To identify the compounds that induce ER stress response, an ER stress reporter cell line, CellSensor ESRE-bla HeLa (Life Technologies, Carlsbad, CA) containing a beta-lactamase reporter gene under control of the Endoplasmic reticulum Stress Response Element (ESRE) was used to screen Tox21 10K compound library. The cytotoxicity of the Tox21 compound library against the ESRE-bla HeLa cell line was tested in parallel by measuring cell viability using the CellTiter-Glo assay in the same wells.
Tox21 Assay Protocol Summary: ESRE-bla HeLa cells were dispensed at 1,500 cells/6 uL of assay medium per well into black wall/clear-bottom 1536-well plates using a Multidrop Combi (ThermoFisher Scientific, Waltham, MA) dispenser. After the assay plates were incubated at 37 C and 5% CO2 for an overnight, 23 nL of compounds dissolved in DMSO, positive controls or DMSO only was transferred to the assay plate by a Pintool station (Kalypsys, San Diego, CA). The assay plates were incubated at 37 C and 5% CO2 for 5 hr. One uL of LiveBLAzer B/G FRET substrate (Life Technologies) was added using a FRD (Flying Reagent Dispenser, Aurora Discovery, San Diego, CA) and the plates were incubated at room temperature for 2 hr. Fluorescence intensity (405 nm excitation, 460 nm and 530 nm emissions) was measured using an Envision plate reader (PerkinElmer, Shelton, CT). For cytotoxicity, 4 ul/well of CellTiter-Glo reagent was added into the assay plates using an FRD. After 30 min incubation at room temperature, the luminescence intensity was measured using a ViewLux plate reader (PerkinElmer).
With `ClC(Cl)(Cl)c1ccccc1`, the Potency result was “inactive”.

Regarding `Clc1ccccc1-c1nnc(-c2ccccc2Cl)nn1`, the Potency result is “inactive”. Consider `CCOC(=O)c1ccccc1N`, for which the Potency entry was “inactive”. In the case of `CC(C)(c1ccc(OCC2CO2)cc1)c1ccc(OCC2CO2)cc1` (stereo not given), the Potency entry was “inactive”. Regarding `CC(C)COC(=O)c1ccccc1C(=O)OCC(C)C`, the Potency entry is “inactive”. As for `CCCCCCCCCC(CC)c1ccc(S(=O)(=O)O)cc1` (stereo not given), the Potency result was “inactive and 21.3 µM (active) and 21.9 µM (active)”.

For `CCOP(=S)(OCC)OP(=S)(OCC)OCC`, the Potency result is “inactive”. For `COC(=O)Nc1nc2ccccc2[nH]1`, the Potency result is “inactive”. Take `CC1=C(C(=O)Nc2ccccc2)SCCO1`: the Potency result is “inactive”. `CNC(=S)S`: the Potency result was “inactive”. As for `C[C@]12CCC(=O)C=C1CC[C@@H]1[C@@H]2CC[C@@]2(C)[C@H]1CC[C@]2(C)O`, the Potency entry is “inactive”.

With `Oc1ccc(Cl)cc1Cl`, the Potency result is “inactive”. As to `OC(c1ccc(Cl)cc1)(c1cncnc1)c1ccccc1Cl` (stereo not given), the Potency entry is “inactive”. For `[CH3][Sn]([Cl])([Cl])[Cl]` the value was “inactive”. For `CC(C)(C#N)N=NC(C)(C)C#N` the value was “inactive”; for `N#Cc1c(Cl)c(Cl)c(Cl)c(C#N)c1Cl`, 5.39 µM (active) and 5.49 µM (active); for `C=C(C)C#N`, “inactive”.

For `ClC(Cl)(Cl)Br`, the Potency entry is “inactive”. With `OCCOCCO` the entry was “inactive”; with `Cc1cc(Cl)ccc1N=CN(C)C`, “inactive”; with `CC(C)Nc1ccc(Nc2ccccc2)cc1`, “inactive”. On to `COP(=S)(OC)Oc1ccc(Sc2ccc(OP(=S)(OC)OC)cc2)cc1`, for which the Potency entry was “inactive”.

As for `O=[N+]([O-])c1ccc(Nc2ccccc2)cc1`, the Potency result is “inactive and 54.9 µM (active)”. `CCOP(=O)(O)OCC` (tested in a mixture with another compound): the Potency result was “inactive and 24.3 µM (active)”. For `CCOP(=O)(OCC)OCC` the value was “inactive”; for `NC(=O)CN1CCCC1=O`, “inactive”. With `O=NN(c1ccccc1)c1ccccc1`, the Potency result was “inactive”. As to `CCCCC(C#N)(Cn1cncn1)c1ccc(Cl)cc1` (stereo not given), the Potency entry was “inactive”. `O=C(O)c1nn(Cc2ccc(Cl)cc2Cl)c2ccccc12`: the Potency result is “inactive”. Regarding `NN=C(N)N`, the Potency result was “inactive”.

`CC(C)Nc1nc(Cl)nc(NC(C)C)n1`: the Potency entry is “inactive”. Consider `C[N+](C)(C)CC(=O)[O-]`, for which the Potency result was “inactive”.

Take `CSc1nc(NC(C)C)nc(NC(C)C)n1`: the Potency result is “inactive”. Consider `COP(=S)(OC)Oc1ccc(S(=O)(=O)N(C)C)cc1`, for which the Potency entry is “inactive”. With `O=[N+]([O-])c1ccc(Cl)c([N+](=O)[O-])c1` the figure was 22.2 µM (active) and 49 µM (active); with `C=CC(Cl)CCl` (stereo not given), “inactive”; with `O=[N+]([O-])/N=C1\NCCN1Cc1ccc(Cl)nc1`, “inactive”.

As to `CCCCCCCCCc1ccc(O)cc1`, the Potency entry is “inactive”. `N#CC(c1ccccc1)c1ccccc1`: the Potency entry was “inactive”. With `CC(C)(O)C(=O)Nc1ccc([N+](=O)[O-])c(C(F)(F)F)c1` the entry was “inactive”.
